# Compound activity from PubChem BioAssay.
# RORgamma inh: ROR gamma (mouse) transcription inhibition; Drosophila S2 Gal4-RORgamma UAS-luciferase reporter, 20 h; Potency, µM (highest dose often 53.6 µM), for inactives: at the highest dose activity change, negative = inhibition, most hits filed as inhibitors; actives 5.4% (n = 310,000); also: potency is read from the fitted curve at half-maximal effect; nearly all actives have a fitted effect of over 60% in size
#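 Luciferase reporter read in Schneider cells carrying Gal4-RORγ (mouse) and UAS-Photinus luciferase; cells given compound 1 h before 700 uM copper sulfate induction, then incubated 20 h at ambient temperature.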
# B2AR arrestin: recruits beta-arrestin to the human beta2-adrenergic receptor | P07550 | AID 492947 | beta-arrestin recruitment to beta2AR, cell-based reporter | Potency, µM (series often up to 46.1 µM), without a hit: at the top dose activation, actives largely listed as activators | actives 0.02% (n = 330,000);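 also: potency is read from the fitted curve at half-maximal effect; 0% = DMSO controls and full agonism = EC100 isoproterenol or metaproterenol; nearly all actives have a fitted effect of over 65% in size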
# ELG1 repair inh: ELG1-dependent DNA repair inhibition; HEK293T ELG1-luciferase reporter, luminescence, 16 h; DNA damage induced by 5-fluorouridine; Potency, µM (top dose mostly 46.1 µM), for the others: at the top dose activity change, negative = inhibition, usual class: inhibitors; actives 2.3% (n = 330,000); AID 504467; also: potency is read from the fitted curve at half-maximal effect; nearly all actives have a fitted effect of over 55% in size
#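 Overnight (16 hr) co-exposure of 2,000 cells/well to 5-fluorouridine and compound at 37 °C preceded detection. Luciferase was quantified via ONE-Glo luminescence; loss of signal denotes inhibition.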
# TSHR antagonist: human thyrotropin receptor antagonism; P16473; TSHR-expressing cells, TSH-stimulated cAMP HTRF, 2 h; hits give low values; activity change, negative = inhibition, % at 11.5 µM; actives 0.2% (n = 330,000);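 active = activity change below a set negative limit, meaning inhibition stronger than a set level, cut at about -70% in these data; inconclusive = activity change between two set negative limits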
# Target sequence (P16473 whole entry, looked up): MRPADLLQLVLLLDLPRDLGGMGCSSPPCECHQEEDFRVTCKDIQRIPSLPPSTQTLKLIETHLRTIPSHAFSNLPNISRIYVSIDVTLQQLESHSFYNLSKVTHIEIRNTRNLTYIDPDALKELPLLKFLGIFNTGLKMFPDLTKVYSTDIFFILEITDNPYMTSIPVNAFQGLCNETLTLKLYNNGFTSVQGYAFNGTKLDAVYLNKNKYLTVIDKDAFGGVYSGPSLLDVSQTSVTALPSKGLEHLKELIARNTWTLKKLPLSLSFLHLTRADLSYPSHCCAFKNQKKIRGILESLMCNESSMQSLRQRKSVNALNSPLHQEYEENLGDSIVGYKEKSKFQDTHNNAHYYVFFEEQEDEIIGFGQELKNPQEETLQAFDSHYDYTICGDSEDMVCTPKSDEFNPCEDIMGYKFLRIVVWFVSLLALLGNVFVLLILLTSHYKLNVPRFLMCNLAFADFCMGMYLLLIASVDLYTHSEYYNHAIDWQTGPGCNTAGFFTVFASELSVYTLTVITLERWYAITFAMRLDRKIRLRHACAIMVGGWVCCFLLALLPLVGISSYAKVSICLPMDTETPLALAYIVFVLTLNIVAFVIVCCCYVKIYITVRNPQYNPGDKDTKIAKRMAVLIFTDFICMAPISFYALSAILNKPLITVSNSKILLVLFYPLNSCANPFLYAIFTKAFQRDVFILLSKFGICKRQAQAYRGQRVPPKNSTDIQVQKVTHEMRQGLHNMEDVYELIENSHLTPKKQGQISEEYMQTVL
#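 TSHR-expressing cells, 200/well, pre-treated with compound, then stimulated with EC80 TSH (4nM final) for 2 hours at 37 deg C. cAMP measured by competitive HTRF: anti-cAMP cryptate antibody in lysis buffer plus cAMP-d2, read after 30 minutes at room temperature.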
# Gal4-VP16 FLuc: inhibits Gal4-VP16 luciferase reporter, ROR gamma counter-screen | Drosophila S2 Gal4-VP16 UAS-luciferase, luminescence, 20 h | AID 2546 | Potency, µM (titrated, usually from 53.6 µM), for inactives: at the highest dose activity, negative = inhibition, hits mostly inhibitors | actives 3.5% (n = 310,000);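 also: Gal4-VP16 expression switched on by copper sulfate through the metallothionein promoter; potency is read from the fitted curve at half-maximal effect; nearly all actives have a fitted effect of over 50% in size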
# * = called active by the depositor; u = inconclusive; x = not tested or not shown; [ ] = another dose, or the depositor's remark. Only some compounds are listed: those with a hit (about 7.5% of all), similar ones and a draw of the others. Unless noted, calls follow the shape of the dose curve; as a rule, active = well fitted curve in the direction sought with a large enough effect; inconclusive = small, poorly fitted or top-dose-only effect, or another doubt; inactive = no such curve, though single readings can be large; an effect the other way counts as inactive or inconclusive. Unless noted, % is scaled to controls: 0 for no effect and ±100 for the full control effect.
SMILES,RORgamma inh,B2AR arrestin,ELG1 repair inh,TSHR antagonist,Gal4-VP16 FLuc
CC(C)(CNC(=O)CNC(=O)c1ccc(Cl)cc1Cl)N1CCOCC1,x,0%,21%,12,x
COCc1nc2ccccc2n1Cc1ccccc1,4%,0%,u,-1,u
CCCN(CCC)C(=O)c1cc(-c2ccc3c(c2)OCO3)nc2ccccc12,33%,0%,18µM*,20,-11%
C=CCn1c(SCC(=O)Nc2sc(C)c(C)c2C(=O)OCC)nnc1-c1sc(N)nc1C,21%,0%,5.8µM*,22,5%
NC(=O)c1ccccc1OCC(=O)N1CCC(Cc2ccccc2)CC1,x,0%,u,-41,x
COc1cccc(/C=N/NC(=S)NC2CC3CC2C2C=CCC32)c1O (stereo unspecified),8.9µM*,0%,u,4,u
Cc1cc(C)c2nc(NNC(=O)c3cc(-c4cccs4)nc4ccccc34)sc2c1,1.8µM*,0%,u,7,10µM*
COCCn1c(=O)c(-c2cc(F)cc(F)c2)nc2cnc(N(C)C)nc21,-25%,x,x,x,-6%
O=[N+]([O-])c1ccc(O)c(/C=N/n2cnc3ccccc32)c1,u,0%,21µM*,u,u
N#CCCn1c(=O)c(-c2ccc(F)cc2)nc2cnc(Oc3cccc(Cl)c3)nc21,4%,x,x,x,1%
NC(=O)C(c1cccc(Cl)c1)c1ncc(C(F)(F)F)cc1Cl (stereo unspecified),2%,0%,4%,4,-2%
Cc1sc2ncnc(NCc3cccs3)c2c1C,-13%,0%,7%,-30,10µM*
O=S(=O)(Nc1cc(S(=O)(=O)N2CCOCC2)ccc1NCC1CCCO1)c1ccccc1 (stereo unspecified),x,0%,-17%,14,x
CCN(CC)S(=O)(=O)c1cccc(C(=O)NCCCn2ccnc2)c1,-1%,0%,u,8,-8%
Cc1ccc2c(c1)-n1c(nc3ccc(C)cc3c1=O)C(Cc1ccccc1)NC2=O (stereo unspecified),x,0%,-23%,-1,x
N#C/C(=C(/O)CSc1n[nH]c(N)n1)c1nc2ccccc2[nH]1,-34%,2%,7%,-8,-3%
COc1ccc(N2C(=O)/C(=C/c3ccc([N+](=O)[O-])cc3)N=C2C)c(OC)c1,u,0%,u,-4,7.9µM*
CN(C)c1ccc(/C=N/n2ncc3ccccc32)cc1,0.71µM*,-1%,u,-8,7.1µM*
C=CCNC(=S)NCC=C,0%,0%,-3%,-2,4%
COc1cc(C[C@@H]2C(=O)OC[C@H]2Cc2ccc(OC)c(OC)c2)ccc1O,x,0%,1%,u,x
CCc1c(C)nc2cc(-c3ccc(OC)c(OC)c3)nn2c1N1CCC(C)CC1,9%,0%,u,15,1%
Cc1cccc(NC(=O)c2ccc(CN3CCN(Cc4ccccc4)CC3)cc2)c1,2%,-1%,3%,-16,-12%
S=C1NCN(Cc2ccco2)CN1CCc1ccccc1,2.2µM*,4%,-10%,4,11µM*
COc1ccc(NC(=O)CCCN2C(=O)/C(=C\c3ccco3)SC2=S)cc1,11µM*,0%,u,7,u
COC(=O)CN1C(c2ccccc2O)Nc2ccc(Br)cc2C1c1ccccc1 (stereo unspecified),-36%,-1%,9%,12,0%
SMILES,RORgamma inh,B2AR arrestin,ELG1 repair inh,TSHR antagonist,Gal4-VP16 FLuc
CC(C)c1ccc(NC(=S)NN2C(C)CCCC2C)cc1 (stereo unspecified),1.6µM*,0%,-7%,10,6.3µM*
Cc1ccc(C)c(N(CC(=O)NC2CCCC2)C(=O)c2cc3cc4cc(C)ccc4nc3s2)c1,-1%,0%,1%,-7,-1%
C/C(=N\NC(=O)c1cc(C)oc1C)c1ccc2ccccc2c1,2.2µM*,0%,0%,7,-29%
Cc1cc(Cl)c(S(=O)(=O)N2CCN(c3ccc(F)cc3)CC2)cc1OCC(=O)NC1CCCCC1,20%,0%,8.2µM*,u,0%
O=C(CN1CCOCC1)N/N=C/c1c(O)ccc2ccccc12,u,0%,u,-13,1.4µM*
Cc1ccc(N2CN(CCC3=CCCCC3)CNC2=S)cc1,0.56µM*,0%,u,-6,6.3µM*
COc1ccccc1C(=O)NC(=O)COC(=O)c1ccc(C)o1,x,0%,0%,2,x
